NPC1 prom act – activates the NPC1 promoter; Potency, µM (series often up to 9.22 µM), most hits filed as activators; hit rate 2.4% among 320,000; Huh7 NPC1 promoter luciferase reporter, 24 h; AID 485313; also: nearly all actives have a fitted effect of over 60% in size
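Luciferase expression driven by the NPC1 promoter was measured in stably transfected Huh7 cells after a 24 h compound incubation, using a luciferase reagent and a luminescence read.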
FLuc modulator – counter-screen for miR-21 project: firefly luciferase inhibitors or activators | P08659 | purified FLuc, Km substrates, luminescence inhibition | Potency, µM (series often up to 57.5 µM), most hits filed as inhibitors | hit rate 6.9% among 360,000; also: nearly all actives have a fitted effect of over 55% in size
Target sequence (P08659 whole entry, looked up): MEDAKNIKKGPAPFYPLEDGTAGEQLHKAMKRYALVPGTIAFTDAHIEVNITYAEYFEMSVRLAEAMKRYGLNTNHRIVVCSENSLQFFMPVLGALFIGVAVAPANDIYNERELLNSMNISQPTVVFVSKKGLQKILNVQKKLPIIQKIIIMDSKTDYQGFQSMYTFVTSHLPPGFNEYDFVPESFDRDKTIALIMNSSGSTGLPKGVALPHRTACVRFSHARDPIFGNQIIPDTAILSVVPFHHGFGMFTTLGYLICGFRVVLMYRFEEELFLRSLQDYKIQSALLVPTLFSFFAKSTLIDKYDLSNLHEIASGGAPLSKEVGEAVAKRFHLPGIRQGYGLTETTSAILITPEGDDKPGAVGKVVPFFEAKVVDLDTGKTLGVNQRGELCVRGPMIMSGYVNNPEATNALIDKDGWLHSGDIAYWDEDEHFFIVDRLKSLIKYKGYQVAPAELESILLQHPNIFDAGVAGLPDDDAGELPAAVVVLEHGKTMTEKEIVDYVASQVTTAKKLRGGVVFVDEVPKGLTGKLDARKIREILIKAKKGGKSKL
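Biochemical qHTS of compounds, final roughly 60 µM downward over six points, against 10 nM purified firefly luciferase using Km concentrations of substrates (10 uM D-luciferin, 10 uM ATP) in Tris acetate pH 7.5 buffer; luminescence output.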
SMN2 splice up – SMN2 splice variant enhancement | HEK293 SMN2-luciferase splicing reporter, luminescence, 30-36 h | Potency, µM (series often up to 46.1 µM), hits mostly activators | hit rate 2.8% among 210,000 | AID 1458; also: nearly all actives have a fitted effect of over 55% in size
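qHTS luciferase splicing reporter: luminescence rises when SMN2 exon 7 is included in transfected HEK293 cells. Compound exposure lasted 30-36 h at 37C, with 4.5 mM final sodium butyrate as control, followed by a ONE-Glo read.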
ELG1 DNA repair – ELG1-dependent DNA repair inhibition; AID 504467; hit rate 2.3% among 330,000; HEK293T ELG1-luciferase reporter, luminescence, 16 h; DNA damage induced by 5-fluorouridine; Potency, µM (top dose mostly 46.1 µM), usual class: inhibitors; also: nearly all actives have a fitted effect of over 55% in size
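Cells (2,000 per well) received 5-fluorouridine plus test compound or DMSO and were incubated 16 hr at 37 °C, 5% CO2. Luciferase activity was read by luminescence 30 min after ONE-Glo addition; signal suppression marked inhibition of damage-induced ELG1 function.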
Rab9 prom act – activates the Rab9 promoter; Huh7 Rab9 promoter-luciferase reporter, luminescence, 24 h; Potency, µM (top dose mostly 9.22 µM), actives largely listed as activators; hit rate 2.8% among 320,000; also: nearly all actives have a fitted effect of over 60% in size
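Cell-based reporter: Huh7 stable for Rab9 promoter-driven luciferase, plated in reduced-serum medium with 10% FBS at 1500 cells/well, compound-treated 24 h at 37 °C, luminescence read after 10 min reagent.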
ELG1 genotoxic – inducers of genotoxicity in HEK293T ELG1-luciferase cells. HEK293T ELG1-luciferase reporter, luminescence, 16 h. Potency, µM (top dose mostly 46 µM), actives largely listed as activators. hit rate 1.3% among 330,000. AID 504466; also: nearly all actives have a fitted effect of over 60% in size
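Reporter readout depends on ELG1 protein level, which increases with genetic stress. After 16 hr compound exposure at 37 °C, luciferase activity was quantified using ONE-Glo.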
Of the large screens only hits and unclear results are named; the others gave an inactive call. The list is not random: actives were taken first. Their share in the collection is about 9.2%. Calls follow the shape of the dose curve; as a rule, active = well fitted curve in the direction sought with a large enough effect; inconclusive = small, poorly fitted or top-dose-only effect, or another doubt; inactive = no such curve, though single readings can be large; an effect the other way counts as inactive or inconclusive.

Cc1ccc2nc(-c3ccc(S(=O)(=O)N4CCOCC4)cc3)cn2c1	ELG1 DNA repair inconclusive, ELG1 genotoxic 23.1µM
CC(=O)N1CCOc2ccc(S(=O)(=O)NC[C@H]3O[C@@H](n4cnc5c(N)ncnc54)[C@H](O)[C@@H]3O)cc21	none (no result: NPC1 prom act, FLuc modulator, SMN2 splice up, Rab9 prom act)
Cc1cccc2cc(CN(CC3CCCO3)C(=O)c3ccncc3)c(=O)[nH]c12 (stereo not given)	none
COc1ccc(NC(=O)c2ccccc2C)cc1	NPC1 prom act 1.4µM, FLuc modulator 9.5µM, ELG1 DNA repair inconclusive, Rab9 prom act 3.2µM, ELG1 genotoxic inconclusive (no result: SMN2 splice up)
O=C1CCCN1CCC(=O)N1CCCC(CO)(Cc2ccccc2)C1 (stereo not given)	NPC1 prom act inconclusive, FLuc modulator 16.9µM, ELG1 DNA repair inconclusive, Rab9 prom act 3.55µM (no result: SMN2 splice up)
Cc1cc(=O)[nH]c(SCC(=O)Nc2nc(-c3ccccc3)cs2)n1	ELG1 DNA repair inconclusive
O=C(NCc1ccc(F)cc1)c1ccc2c(Cl)c3c(nc2c1)CCCC3	none (no result: NPC1 prom act, ELG1 DNA repair, Rab9 prom act, ELG1 genotoxic)
Clc1ccc(-n2nnnc2-c2cnc(-c3ccncc3)nc2-c2cccs2)cc1	ELG1 DNA repair inconclusive
O=C(Nc1cnn(C23CC4CC(CC(C4)C2)C3)c1)c1cnn2cccnc12	NPC1 prom act 0.56µM, FLuc modulator 2.1µM, ELG1 DNA repair inconclusive, Rab9 prom act 0.45µM, ELG1 genotoxic inconclusive (no result: SMN2 splice up)
CC(C)c1ccc(N=C2N=C(N)c3ccccc32)cc1	FLuc modulator 0.48µM, ELG1 DNA repair inconclusive, Rab9 prom act inconclusive, ELG1 genotoxic inconclusive (no result: SMN2 splice up)
Cc1ccc(S(=O)(=O)N2CCC(C(=O)N3CCC3)CC2)cc1	NPC1 prom act 2.24µM, FLuc modulator 9.53µM, ELG1 DNA repair inconclusive, Rab9 prom act 3.16µM (no result: SMN2 splice up)
O=C(Nc1ccc2c(c1)OCCO2)c1ccc2nccnc2c1	NPC1 prom act 1µM, FLuc modulator 3µM, SMN2 splice up inconclusive, ELG1 DNA repair inconclusive, Rab9 prom act 0.79µM, ELG1 genotoxic inconclusive
O=C(Nc1ccccc1)OCc1cc(-c2ccccc2Cl)on1	FLuc modulator 13µM, SMN2 splice up inconclusive, ELG1 DNA repair inconclusive
C[C@@]12C(=O)N(Cc3ccc(F)cc3)CC(=O)N1[C@H]1c3cc(Cl)ccc3OC[C@@H]1[C@@H]2c1ccccc1	ELG1 DNA repair inconclusive (no result: NPC1 prom act, FLuc modulator, SMN2 splice up, Rab9 prom act)
O=C(/C=C\Nc1cccc(F)c1)c1cccs1	NPC1 prom act 4µM, FLuc modulator 0.85µM, SMN2 splice up 6.3µM, ELG1 DNA repair inconclusive, Rab9 prom act 4µM, ELG1 genotoxic inconclusive
Nc1ccc(O)c(-c2nc3ccccc3s2)c1	NPC1 prom act 3.2µM, FLuc modulator 6µM, SMN2 splice up inconclusive, ELG1 DNA repair inconclusive, Rab9 prom act inconclusive, ELG1 genotoxic inconclusive
Nc1c(C(=O)c2ccc(Br)s2)oc2ccccc12	NPC1 prom act inconclusive, FLuc modulator 7.57µM, SMN2 splice up inconclusive, ELG1 DNA repair inconclusive, Rab9 prom act inconclusive, ELG1 genotoxic inconclusive
O=C(C[C@@H]1C/C=C\CCCC(=O)OC[C@@H]2CCCN2C1=O)NCCO	none (no result: NPC1 prom act, FLuc modulator, SMN2 splice up, Rab9 prom act)
CCOc1ccc(CNC(=O)C2CCN(C(=O)N3CC(CC)Oc4ccccc43)CC2)cc1 (stereo not given)	none (no result: NPC1 prom act, SMN2 splice up, ELG1 DNA repair, Rab9 prom act, ELG1 genotoxic)
CCN(CC)Cc1c(O)ccc2cc(-c3nc4ccccc4n3C)c(=O)oc12	ELG1 DNA repair inconclusive (no result: SMN2 splice up)
CC(=O)C1=NN(c2ccccc2)C(c2cccs2)N1c1ccc(N(C)C)cc1 (stereo not given)	ELG1 DNA repair 16.4µM
O=C(NNC(=O)c1ccc(F)cc1F)c1ccc2c(c1)OCO2	FLuc modulator inconclusive, SMN2 splice up inconclusive, ELG1 DNA repair inconclusive, Rab9 prom act 3.2µM, ELG1 genotoxic inconclusive
COc1cc(OC)cc(C(=O)N[C@H](C(=O)Nc2cc(C)cc(C)c2)C(C)C)c1	none (no result: SMN2 splice up)
O=C(Nc1ccc2c(c1)oc1ccccc12)C1CC1	NPC1 prom act 3.98µM, FLuc modulator 5.36µM, SMN2 splice up inconclusive, ELG1 DNA repair inconclusive, Rab9 prom act 2.51µM, ELG1 genotoxic inconclusive
CCOc1ccc2nc(SC3CC(=O)N(c4ccc(OC)cc4)C3=O)sc2c1 (stereo not given)	FLuc modulator inconclusive, ELG1 DNA repair inconclusive, Rab9 prom act inconclusive
O=C(Nc1ccc(NC(=O)c2cccs2)c(Cl)c1)c1ccco1	FLuc modulator inconclusive (no result: SMN2 splice up)
CCOC(=O)c1ccc(NC(=O)CC2Nc3cc(C)c(C)cc3NC2=O)cc1 (stereo not given)	none (no result: NPC1 prom act, ELG1 DNA repair, Rab9 prom act, ELG1 genotoxic)
Cc1ccc(NC(=O)Nc2cccs2)nc1	NPC1 prom act 3.98µM, FLuc modulator 21.3µM, SMN2 splice up inconclusive, ELG1 DNA repair inconclusive, Rab9 prom act 2.24µM, ELG1 genotoxic inconclusive
CN(CC(=O)Nc1ccc(F)cc1)C(=O)COc1ccccc1Cc1ccccc1	ELG1 DNA repair inconclusive (no result: SMN2 splice up)
COc1cccc(NC(=O)c2oc3ccccc3c2NC(C)=O)c1	NPC1 prom act inconclusive, FLuc modulator inconclusive, SMN2 splice up inconclusive, ELG1 DNA repair inconclusive, Rab9 prom act 3.5µM, ELG1 genotoxic inconclusive
Brc1ccc2cccnc2c1	none
CCCCc1nc2cc(C(=O)N3CCCC(OCCC)C3)ccc2o1 (stereo not given)	NPC1 prom act inconclusive, FLuc modulator 16.9µM, ELG1 DNA repair inconclusive, Rab9 prom act inconclusive, ELG1 genotoxic inconclusive (no result: SMN2 splice up)
O=C(Nc1ccc2cccnc2c1)c1ccc(Br)cc1	FLuc modulator 19µM, ELG1 DNA repair inconclusive (no result: SMN2 splice up)
Cc1ccc(S(=O)(=O)NC(C(=O)O)c2ccccc2)cc1 (stereo not given)	none (no result: SMN2 splice up)
Cc1ccc2c(c1)-n1c(nc3ccc(C)cc3c1=O)C(Cc1ccccc1)NC2=O (stereo not given)	none (no result: NPC1 prom act, FLuc modulator, SMN2 splice up, Rab9 prom act)
Cc1cc(C(=O)COc2ccc(Cl)cc2Br)c(C)n1C	FLuc modulator 21µM, Rab9 prom act inconclusive

Screens as filed in PubChem.
